According to PubChem BioAssay (NCATS):
Values joined by “and” are separate entries in the source; they are usually repeats but may differ in a detail not shown here. Equal entries are not always repeated. Results filed as inconclusive are left out. Active and inactive are the calls of the source. Unless noted, calls come from the whole dose curve; as a rule, active = well fitted inhibition curve with a large enough effect; inconclusive = small, poorly fitted or top-dose-only effect; inactive = no such curve, though single readings can be large or run the other way.

system: not listed separately; assay: Primary qHTS for inhibitors of nuclear receptor binding SET domain protein 2 (NSD2) in an RCH-ACV wild type WT cells (2C) (AID 1645877); conditions: RCH-ACV (leukaemia line) NSD2 WT (2C) viability, CellTiter-Glo, 72 h; series mostly up to 44.9 µM; note: nearly all actives have a fitted effect of over 70% in size
Potency is the fitted concentration of half-maximal effect.

| Structure (SMILES) | Potency |
| --- | --- |
| CN(C)CCCn1cc(C2=C(c3c[nH]c4ccccc34)C(=O)NC2=O)c2ccccc21 | 3.25 µM (active) |
| C/C(=N\N=C(N)N)c1cc(NC(=O)CCCCCCCCC(=O)Nc2cc(/C(C)=N/N=C(N)N)cc(/C(C)=N/N=C(N)N)c2)cc(/C(C)=N/N=C(N)N)c1 | 11.5 µM (active) |
| CCCC1(CCC)CCC2(CCN(CCCN(CC)CC)C2)CC1 | 2.09 µM (active) |
| CN[C@H]1CC[C@@H](c2ccc(Cl)c(Cl)c2)c2ccccc21 | 2.66 µM (active) and 9.34 µM (active) |
| COc1cccc(-c2cn(-c3ccc(CCN4CCC(O)CC4)cc3)c3ncnc(N)c23)c1 | 1.83 µM (active) |
| CCOc1ccc(Cc2nc(-c3c(C)nc4ccccn34)cs2)cc1 | 0.183 µM (active) |
| O=c1nc(-c2ccccn2)sc2ccccc12 | 1.63 µM (active) |
| CC[C@@H](C)Nc1cc(C(=O)NC2CC3CC[C@@H](C2)N3c2ccc(C(=O)C3CC3)cn2)c(C)cc1C(N)=O (stereo partly specified) | 0.105 µM (active) |
| COc1cc(CCc2ccc(OCC=C(C)C)cc2)cc(OC)c1OC | inactive |
| O=C([C@@H]1CCCN(c2ccc3[nH]c(C4(n5cc(Cl)cn5)CC4)nc3n2)C1)N1CCCC1 | inactive |
| NCC(CNc1nc(Nc2cccc(NC(=O)N3CCCC3)c2)ncc1I)C(=O)c1cccs1 (stereo unspecified) | 2.58 µM (active) |

target: Catechol O-methyltransferase (Homo sapiens) (UniProt P21964); assay: Confirmatory Screen for Target Class Profiling of Small Molecule Inhibitors of Methyltransferases (AID 1745852; calls by dose curve; for activity change, negative = inhibition: % is set by controls: 0 for no effect and ±100 for the full control effect); conditions: MTase-Glo luminescence, SAH detection, recombinant enzyme; measured here: COMT max response; stronger effect = lower value
Sequence (P21964 whole entry, looked up): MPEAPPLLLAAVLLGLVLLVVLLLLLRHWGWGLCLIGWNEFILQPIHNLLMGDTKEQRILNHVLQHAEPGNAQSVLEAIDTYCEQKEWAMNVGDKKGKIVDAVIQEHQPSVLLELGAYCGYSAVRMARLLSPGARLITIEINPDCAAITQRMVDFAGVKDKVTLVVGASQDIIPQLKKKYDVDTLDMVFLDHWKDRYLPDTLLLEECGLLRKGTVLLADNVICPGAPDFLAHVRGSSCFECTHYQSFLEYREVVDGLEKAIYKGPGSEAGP

| Structure (SMILES) | activity [%] |
| --- | --- |
| CN(C)CCCn1cc(C2=C(c3c[nH]c4ccccc34)C(=O)NC2=O)c2ccccc21 | -45.6 |
| C/C(=N\N=C(N)N)c1cc(NC(=O)CCCCCCCCC(=O)Nc2cc(/C(C)=N/N=C(N)N)cc(/C(C)=N/N=C(N)N)c2)cc(/C(C)=N/N=C(N)N)c1 | -85.9 |
| COc1cccc(-c2cn(-c3ccc(CCN4CCC(O)CC4)cc3)c3ncnc(N)c23)c1 | -79.5 |
| O=C([C@@H]1CCCN(c2ccc3[nH]c(C4(n5cc(Cl)cn5)CC4)nc3n2)C1)N1CCCC1 | -0.433 |
| NCC(CNc1nc(Nc2cccc(NC(=O)N3CCCC3)c2)ncc1I)C(=O)c1cccs1 (stereo unspecified) | -3.81 |

target: Guanidinoacetate N-methyltransferase (Homo sapiens) (UniProt Q14353); assay: as above; conditions: MTase-Glo luminescence, SAH detection, recombinant enzyme; activity change, negative = inhibition: at 57.3 µM (top of the series) unless noted; series mostly up to 57.3 µM

| Structure (SMILES) | Potency | activity change, negative = inhibition [%] |
| --- | --- | --- |
| CN(C)CCCn1cc(C2=C(c3c[nH]c4ccccc34)C(=O)NC2=O)c2ccccc21 | 27100 nM (active) |  |
| C/C(=N\N=C(N)N)c1cc(NC(=O)CCCCCCCCC(=O)Nc2cc(/C(C)=N/N=C(N)N)cc(/C(C)=N/N=C(N)N)c2)cc(/C(C)=N/N=C(N)N)c1 | 27100 nM (active) |  |
| COc1cccc(-c2cn(-c3ccc(CCN4CCC(O)CC4)cc3)c3ncnc(N)c23)c1 | 24100 nM (active) |  |
| O=C([C@@H]1CCCN(c2ccc3[nH]c(C4(n5cc(Cl)cn5)CC4)nc3n2)C1)N1CCCC1 |  | 0 |
| NCC(CNc1nc(Nc2cccc(NC(=O)N3CCCC3)c2)ncc1I)C(=O)c1cccs1 (stereo unspecified) |  | 0 |
